# Source: the supplement of paper PMC11624193, “Coupling cellular drug-target engagement to downstream pharmacology with CeTEAM” (Nature Communications, 2024)
# Counter-ions that a name gives are not always drawn. Unmarked numbers belong to inactive results.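 Rule for the calls: active = log2 fold change beyond 2 SD from the library mean after excluding viability outliers; inactive = within 2 SD.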
# Biological target: PARP1 L713F-nLuc biosensor (HCT116) (UniProt P09874)
# Assay: PARP1 L713F-nLuc/akaLuc ratio relative to DMSO control (biosensor stabilization) (fold change); higher = more PARP1 biosensor stabilization (target engagement / stabilizer), active = hit call of the paper
# Details: stock concentration (mM; final µM = stock mM x 1): 10; 24 h
# Sequence of PARP1 L713F-nLuc biosensor (HCT116) (P09874 whole entry L713F, looked up): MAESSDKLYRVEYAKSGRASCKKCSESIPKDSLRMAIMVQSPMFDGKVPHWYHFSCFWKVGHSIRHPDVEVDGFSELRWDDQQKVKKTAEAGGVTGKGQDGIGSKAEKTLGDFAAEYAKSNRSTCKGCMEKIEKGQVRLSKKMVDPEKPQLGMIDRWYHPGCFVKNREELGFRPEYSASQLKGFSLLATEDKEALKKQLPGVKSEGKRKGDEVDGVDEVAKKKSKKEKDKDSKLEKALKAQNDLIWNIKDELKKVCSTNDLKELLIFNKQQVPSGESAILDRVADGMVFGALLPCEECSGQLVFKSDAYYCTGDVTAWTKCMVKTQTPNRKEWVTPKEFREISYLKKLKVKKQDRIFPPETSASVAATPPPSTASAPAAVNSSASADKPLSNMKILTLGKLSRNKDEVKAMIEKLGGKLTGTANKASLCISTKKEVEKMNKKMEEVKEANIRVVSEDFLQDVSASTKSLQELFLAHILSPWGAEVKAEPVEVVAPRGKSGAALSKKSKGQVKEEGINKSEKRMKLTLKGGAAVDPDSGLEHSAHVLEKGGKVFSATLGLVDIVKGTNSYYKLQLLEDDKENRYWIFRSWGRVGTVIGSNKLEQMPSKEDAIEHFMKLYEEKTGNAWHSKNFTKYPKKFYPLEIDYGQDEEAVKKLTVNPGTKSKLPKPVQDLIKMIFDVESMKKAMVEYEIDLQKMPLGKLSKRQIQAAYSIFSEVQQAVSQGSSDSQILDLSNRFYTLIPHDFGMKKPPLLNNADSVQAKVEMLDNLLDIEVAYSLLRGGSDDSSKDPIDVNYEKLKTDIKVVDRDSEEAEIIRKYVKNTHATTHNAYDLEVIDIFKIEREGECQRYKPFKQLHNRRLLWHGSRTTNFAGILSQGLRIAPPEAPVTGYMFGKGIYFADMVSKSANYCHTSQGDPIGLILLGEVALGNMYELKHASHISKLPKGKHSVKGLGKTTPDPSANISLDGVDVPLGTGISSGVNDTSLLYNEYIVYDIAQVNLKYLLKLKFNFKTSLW
row,SMILES,PARP1 L713F-nLuc/akaLuc ratio
1,O=c1[nH]c(Oc2cnn(Cc3ccccc3)c2)nc2cnccc12,0.946
2,CN1CCc2c(c3ccccc3n2Cc2ccc(C(=O)NO)cc2)C1 [Tubastatin A],1.26
3,O=C(c1cccc(Cl)c1F)N1CCN(Cc2cccc(Nc3nccs3)n2)CC1,1.61
4,C/C=C(/C)C(=O)O[C@H]1Cc2cc3ccc(=O)oc3cc2OC1(C)C [Decursinol angelate],0.885
5,CNCc1ccc(-c2[nH]c3cc(F)cc4c3c2CCNC4=O)cc1 [Rucaparib (Camsylate)],6.55 (active)
6,CN1CCN(c2ccc3nc(-c4ccc5nc(-c6cccc(OCCCC(=O)NCCCN=[N+]=[N-])c6)[nH]c5c4)[nH]c3c2)CC1 [Targapremir-210],1.46
7,"CCOC(=O)c1c[nH]c2c(ccc3cccnc32)c1=O [1,4-DPCA ethyl ester]",1.19
8,COc1c(O)cc2oc(-c3ccc(O)cc3)cc(=O)c2c1O [Hispidulin],0.723
9,O=c1cc(O)cc(/C=C/c2ccc(O)c(O)c2)o1 [Hispidin],1.19
10,O=c1ncccn1[C@@H]1O[C@H](CO)[C@@H](O)[C@H]1O [Zebularine],0.711
11,CN1CCc2c(c3ccccc3n2Cc2ccc(C(=O)NO)cc2)C1 [Tubastatin A (Hydrochloride)],2.07
12,O=C(O)c1ccc(O)c2ncccc12,0.734
13,CN1CCCN(C(=O)c2cccc(-c3ccc(/C=C4/C(=O)Nc5ccc(Cl)cc54)o3)c2)CC1,0.758
14,CNCc1ccc(-c2[nH]c3cc(F)cc4c3c2CCNC4=O)cc1 [Rucaparib (phosphate)],5.55 (active)
15,O=C(Nc1ccccc1-c1cn2c(CN3CCNCC3)csc2n1)c1cnc2ccccc2n1 [SRT 1720 (Hydrochloride)],1.16
16,Cc1cc2c(F)c(Oc3ncnn4cc(OC[C@@H](C)O)c(C)c34)ccc2[nH]1,0.898
17,N#CCC1(n2cc(-c3ncnc4[nH]ccc34)cn2)CN(C2CCN(C(=O)c3ccnc(C(F)(F)F)c3F)CC2)C1 [Itacitinib],0.6
18,CN1CCC(COc2cnc(-c3cccc(Cn4nc(-c5cccc(C#N)c5)ccc4=O)c3)nc2)CC1,0.968
19,O=C(Nc1nc2cccc(-c3ccc(CN4CCS(=O)(=O)CC4)cc3)n2n1)C1CC1 [Filgotinib],0.941

row,SMILES,PARP1 L713F-nLuc/akaLuc ratio
1,CC/C(=C(\c1ccc(O)cc1)c1ccc(OCCN(C)C)cc1)c1ccccc1 [4-Hydroxytamoxifen],0.97
2,O=C1c2cccc(O)c2C(=O)c2c(O)cccc21 [Danthron],1.32
3,COc1cc2nc(N3CCCN(C)CC3)nc(NC3CCN(Cc4ccccc4)CC3)c2cc1OC,0.488
4,CC(=O)O[C@@H]1CC[C@@]2(C)[C@@H](CC[C@]3(C)[C@@H]2C(=O)C=C2[C@@H]4[C@@H](C)[C@H](C)CC[C@]4(C)CC[C@]23C)[C@@]1(C)C(=O)O,1.18
5,Nc1nc2cc(CC[C@H]3C[C@@H](n4ccc5c(N)ncnc54)[C@H](O)[C@@H]3O)ccc2cc1Br,0.465
6,COCCNCc1ccc(-c2cc3nccc(Oc4ccc(NC(=O)C5(C(=O)Nc6ccc(F)cc6)CC5)cc4F)c3s2)nc1 [Sitravatinib (MGCD516)],1.48
7,Cc1cc(Nc2cc(CN3CCOCC3)c3nc(C)c(Cc4ccc(Cl)cc4F)n3n2)n[nH]1,1.18
8,CCS(=O)(=O)N1CCC([C@@H](C)n2c(C)c(C(=O)NCc3c(OC)cc(C)[nH]c3=O)c3ccccc32)CC1 (racemic) [CPI-169 (racemate)],1.12
9,N#Cc1ccc(-c2cnc3[nH]cc(NC(=O)c4cccnc4)c3c2)cc1,0.668
10,Clc1ccc(-c2csc(NN=C3CCCC3)n2)cc1,0.775
11,CC(C)=CC(=O)O[C@H]1Cc2cc3ccc(=O)oc3cc2OC1(C)C [Decursin],0.768
12,Cc1cnc(Nc2ccc(OCCN3CCCC3)cc2)nc1Nc1cccc(S(=O)(=O)NC(C)(C)C)c1 [Fedratinib (hydrochloride hydrate)],0.551
13,CCCC(=O)c1c(O)c(Cc2c(O)c(Cc3c(O)c(C)c(OC)c(C(=O)CCC)c3O)c(O)c(C(=O)[C@@H](C)CC)c2O)c(O)c(C)c1OC [Agrimol B],1.14
14,COc1ccc2c(c1O)OC(C)(C)c1c-2ccc2c1C(=O)N(c1ccc(C(=O)c3ccccc3)cc1)C2=O [Ampkinone],1.18
15,CNC(=O)c1cnc(NC(=O)C2CC2)cc1Nc1cccc(-c2ncc(F)cn2)c1OC,0.696
16,COc1c(O)cc2oc(-c3ccccc3)cc(=O)c2c1O [Oroxylin A],0.838
17,Cc1ccc(C(=O)Nc2cccc(C(F)(F)F)c2)cc1Nc1nc(-c2cccnc2)nc2c1cnn2C,0.656
18,C=C1CCC[C@]2(C)C=C3OC(=O)C(C)=C3C[C@@H]12 [Atractylenolide I],0.934
19,NC(=O)c1ccccc1 [Benzamide],1.08
